Targets with a hit are over-represented here; the source holds about 8,800 in all. About 0.5% of all pairs of compound and target were hits. Values without a mark were called inactive.
Legend:
Test in all cases: log2 fold change, soluble protein after heating vs DMSO (PISA); higher = thermal stabilisation; K562 lysate, 10 uM; active = over 0.2 and 3.5 SD of the protein, either way, in both replicates (recomputed)
lapatinib = compound: CS(=O)(=O)CCNCc1ccc(-c2ccc3ncnc(Nc4ccc(OCc5cccc(F)c5)c(Cl)c4)c3c2)o1 [lapatinib]
Method in brief: (§1)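 A 30 min treatment with 10 μM compound was applied to crude K562 extract at 1 mg/mL protein in PBS pH 7.4 with 1 mM MgCl2. Heating for 3 min spanned 48°C-58°C, after which aliquots were pooled, adjusted to 0.5% NP-40 at 4°C and spun at 21,000xg for 90 min. TMTpro 16plex LC-MS/MS of the supernatant, with channel sums equalised, gave values recorded as log-two fold change in thermal stability against solvent controls, from duplicates.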

pictilisib = compound: CS(=O)(=O)N1CCN(Cc2cc3nc(-c4cccc5[nH]ncc45)nc(N4CCOCC4)c3s2)CC1 [pictilisib]
Method in brief: as §1

crizotinib = compound: C[C@@H](Oc1cc(-c2cnn(C3CCNCC3)c2)cnc1N)c1c(Cl)ccc(F)c1Cl [crizotinib]
Method in brief: as §1

[1] = compound: C[C@H](C1=CC=C(C=C1)C(=O)NC2=C3C=CNC3=NC=C2)N
Method in brief: as §1

duvelisib = compound: C[C@H](Nc1ncnc2nc[nH]c12)c1cc2cccc(Cl)c2c(=O)n1-c1ccccc1 [duvelisib]
Method in brief: as §1

gandotinib = compound: Cc1cc(Nc2cc(CN3CCOCC3)c3nc(C)c(Cc4ccc(Cl)cc4F)n3n2)n[nH]1 [gandotinib]
Method in brief: as §1

tozasertib = compound: Cc1cc(Nc2cc(N3CCN(C)CC3)nc(Sc3ccc(NC(=O)C4CC4)cc3)n2)n[nH]1 [tozasertib]
Method in brief: as §1

doramapimod = compound: Cc1ccc(-n2nc(C(C)(C)C)cc2NC(=O)Nc2ccc(OCCN3CCOCC3)c3ccccc23)cc1 [doramapimod]
Method in brief: as §1

bafetinib = compound: Cc1ccc(NC(=O)c2ccc(CN3CC[C@H](N(C)C)C3)c(C(F)(F)F)c2)cc1Nc1nccc(-c2cncnc2)n1 [bafetinib]
Method in brief: as §1

[2] = compound: Cc1cccc(CC(=O)N2CCc3c2ccc(-c2cn(C)c4ncnc(N)c24)c3F)n1
Method in brief: as §1

Chain of UniProt P20585 (P20585 whole entry, looked up): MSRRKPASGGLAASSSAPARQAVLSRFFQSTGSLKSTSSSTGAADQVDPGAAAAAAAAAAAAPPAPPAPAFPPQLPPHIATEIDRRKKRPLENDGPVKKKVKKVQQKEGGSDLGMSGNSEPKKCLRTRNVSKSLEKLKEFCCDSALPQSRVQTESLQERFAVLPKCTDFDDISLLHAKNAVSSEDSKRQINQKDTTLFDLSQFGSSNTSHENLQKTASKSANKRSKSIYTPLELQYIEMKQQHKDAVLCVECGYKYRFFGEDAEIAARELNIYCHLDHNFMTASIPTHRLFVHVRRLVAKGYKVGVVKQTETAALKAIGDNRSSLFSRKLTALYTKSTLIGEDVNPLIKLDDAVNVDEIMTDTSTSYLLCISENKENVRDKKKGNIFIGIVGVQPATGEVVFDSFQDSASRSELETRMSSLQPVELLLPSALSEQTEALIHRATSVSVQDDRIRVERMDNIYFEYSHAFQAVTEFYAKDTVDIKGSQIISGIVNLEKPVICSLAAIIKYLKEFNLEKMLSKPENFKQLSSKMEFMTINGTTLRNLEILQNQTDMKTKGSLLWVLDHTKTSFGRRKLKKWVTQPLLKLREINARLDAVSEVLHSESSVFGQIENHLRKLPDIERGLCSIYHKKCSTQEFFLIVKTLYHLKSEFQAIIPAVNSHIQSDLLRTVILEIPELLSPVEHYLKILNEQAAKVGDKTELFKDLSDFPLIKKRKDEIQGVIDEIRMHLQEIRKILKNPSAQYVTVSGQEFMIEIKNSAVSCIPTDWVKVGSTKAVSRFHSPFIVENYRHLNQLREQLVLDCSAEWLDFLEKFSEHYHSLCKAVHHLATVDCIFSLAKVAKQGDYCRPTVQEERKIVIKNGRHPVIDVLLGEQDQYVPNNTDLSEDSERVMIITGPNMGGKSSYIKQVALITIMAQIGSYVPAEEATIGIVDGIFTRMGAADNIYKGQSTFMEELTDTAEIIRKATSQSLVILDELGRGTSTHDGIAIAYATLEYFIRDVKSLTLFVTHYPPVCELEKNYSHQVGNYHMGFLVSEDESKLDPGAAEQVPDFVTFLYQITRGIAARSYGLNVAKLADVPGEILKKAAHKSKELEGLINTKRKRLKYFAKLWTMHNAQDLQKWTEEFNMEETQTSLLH
Chain of UniProt Q9Y217 (Q9Y217 whole entry, looked up): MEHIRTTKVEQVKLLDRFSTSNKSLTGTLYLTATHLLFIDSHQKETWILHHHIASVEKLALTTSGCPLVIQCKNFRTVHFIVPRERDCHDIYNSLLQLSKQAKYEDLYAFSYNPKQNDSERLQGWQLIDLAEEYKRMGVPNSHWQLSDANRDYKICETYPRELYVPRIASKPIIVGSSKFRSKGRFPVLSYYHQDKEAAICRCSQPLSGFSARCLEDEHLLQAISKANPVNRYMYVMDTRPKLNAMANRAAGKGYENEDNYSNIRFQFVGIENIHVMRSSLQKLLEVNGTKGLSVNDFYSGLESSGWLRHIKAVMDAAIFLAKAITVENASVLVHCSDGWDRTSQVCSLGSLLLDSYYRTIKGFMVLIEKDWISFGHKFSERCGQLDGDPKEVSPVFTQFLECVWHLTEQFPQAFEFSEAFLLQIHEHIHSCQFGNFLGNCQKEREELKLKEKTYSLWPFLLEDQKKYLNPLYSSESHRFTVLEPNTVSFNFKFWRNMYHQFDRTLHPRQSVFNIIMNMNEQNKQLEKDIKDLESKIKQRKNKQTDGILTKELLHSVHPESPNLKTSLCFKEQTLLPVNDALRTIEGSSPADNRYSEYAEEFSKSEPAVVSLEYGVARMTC
Chain of UniProt Q9HD67 (Q9HD67 whole entry, looked up): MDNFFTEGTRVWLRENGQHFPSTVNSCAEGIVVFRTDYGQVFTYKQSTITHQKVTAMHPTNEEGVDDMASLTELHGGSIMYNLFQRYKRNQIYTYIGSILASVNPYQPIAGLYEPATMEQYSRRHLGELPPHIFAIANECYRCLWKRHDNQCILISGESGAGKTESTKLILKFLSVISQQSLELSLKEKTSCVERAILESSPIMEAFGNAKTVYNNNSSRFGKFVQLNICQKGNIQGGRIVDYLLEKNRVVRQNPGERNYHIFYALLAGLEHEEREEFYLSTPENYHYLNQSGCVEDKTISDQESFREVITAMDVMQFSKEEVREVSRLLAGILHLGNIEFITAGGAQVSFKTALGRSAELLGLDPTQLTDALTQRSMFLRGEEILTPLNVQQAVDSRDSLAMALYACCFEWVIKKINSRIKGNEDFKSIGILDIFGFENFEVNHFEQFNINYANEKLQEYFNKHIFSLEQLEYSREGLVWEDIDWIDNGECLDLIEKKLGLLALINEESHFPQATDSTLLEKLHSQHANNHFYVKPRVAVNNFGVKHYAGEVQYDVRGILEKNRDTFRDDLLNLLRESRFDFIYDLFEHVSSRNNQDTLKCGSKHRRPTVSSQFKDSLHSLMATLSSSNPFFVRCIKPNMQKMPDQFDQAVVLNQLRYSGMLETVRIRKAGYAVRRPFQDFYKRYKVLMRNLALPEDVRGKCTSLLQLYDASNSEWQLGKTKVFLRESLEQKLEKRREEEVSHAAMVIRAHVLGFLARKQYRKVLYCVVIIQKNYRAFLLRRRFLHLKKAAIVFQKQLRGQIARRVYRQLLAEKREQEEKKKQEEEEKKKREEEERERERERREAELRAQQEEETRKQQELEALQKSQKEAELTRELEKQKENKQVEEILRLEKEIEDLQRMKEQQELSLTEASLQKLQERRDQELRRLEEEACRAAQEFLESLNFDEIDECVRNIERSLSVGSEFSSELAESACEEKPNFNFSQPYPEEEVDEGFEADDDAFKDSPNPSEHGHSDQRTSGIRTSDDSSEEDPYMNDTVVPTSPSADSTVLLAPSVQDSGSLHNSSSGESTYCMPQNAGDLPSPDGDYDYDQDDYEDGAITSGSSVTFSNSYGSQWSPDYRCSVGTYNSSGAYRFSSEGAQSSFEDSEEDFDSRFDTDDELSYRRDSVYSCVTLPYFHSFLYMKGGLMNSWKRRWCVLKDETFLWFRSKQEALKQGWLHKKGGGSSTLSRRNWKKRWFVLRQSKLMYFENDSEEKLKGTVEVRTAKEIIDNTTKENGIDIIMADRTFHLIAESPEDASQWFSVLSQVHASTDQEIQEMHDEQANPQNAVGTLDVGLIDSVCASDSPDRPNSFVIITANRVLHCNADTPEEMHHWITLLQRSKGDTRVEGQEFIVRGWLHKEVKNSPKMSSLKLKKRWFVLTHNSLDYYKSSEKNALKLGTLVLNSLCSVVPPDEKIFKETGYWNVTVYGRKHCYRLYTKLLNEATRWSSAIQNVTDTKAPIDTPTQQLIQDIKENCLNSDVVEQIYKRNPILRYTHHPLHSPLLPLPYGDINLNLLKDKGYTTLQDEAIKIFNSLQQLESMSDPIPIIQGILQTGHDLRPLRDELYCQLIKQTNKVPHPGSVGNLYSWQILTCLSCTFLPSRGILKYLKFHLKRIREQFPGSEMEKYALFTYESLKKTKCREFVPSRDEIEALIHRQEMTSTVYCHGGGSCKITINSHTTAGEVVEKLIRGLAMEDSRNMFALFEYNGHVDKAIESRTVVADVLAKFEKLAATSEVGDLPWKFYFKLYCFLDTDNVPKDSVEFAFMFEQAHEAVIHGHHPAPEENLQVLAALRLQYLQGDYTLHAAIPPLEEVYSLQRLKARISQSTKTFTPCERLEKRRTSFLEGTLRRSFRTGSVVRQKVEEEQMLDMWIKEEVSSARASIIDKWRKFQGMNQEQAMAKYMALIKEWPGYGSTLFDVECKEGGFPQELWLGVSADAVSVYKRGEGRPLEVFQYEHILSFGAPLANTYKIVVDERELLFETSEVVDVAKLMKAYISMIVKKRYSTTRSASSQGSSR
Chain of UniProt P30419 (P30419 whole entry, looked up): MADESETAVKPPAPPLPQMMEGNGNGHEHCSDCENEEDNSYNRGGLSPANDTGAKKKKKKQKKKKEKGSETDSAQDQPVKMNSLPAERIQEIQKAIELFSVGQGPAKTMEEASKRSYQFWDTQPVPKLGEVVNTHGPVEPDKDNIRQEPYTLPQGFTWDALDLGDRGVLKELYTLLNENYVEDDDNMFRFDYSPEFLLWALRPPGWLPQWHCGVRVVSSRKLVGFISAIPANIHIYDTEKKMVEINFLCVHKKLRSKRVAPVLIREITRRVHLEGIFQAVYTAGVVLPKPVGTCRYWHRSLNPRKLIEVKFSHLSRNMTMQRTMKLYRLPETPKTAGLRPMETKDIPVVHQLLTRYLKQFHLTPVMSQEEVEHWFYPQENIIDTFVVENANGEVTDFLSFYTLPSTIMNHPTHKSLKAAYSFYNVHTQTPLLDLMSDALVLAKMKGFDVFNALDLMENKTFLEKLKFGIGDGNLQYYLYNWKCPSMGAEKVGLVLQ
Chain of UniProt Q9BZ23 (Q9BZ23 whole entry, looked up): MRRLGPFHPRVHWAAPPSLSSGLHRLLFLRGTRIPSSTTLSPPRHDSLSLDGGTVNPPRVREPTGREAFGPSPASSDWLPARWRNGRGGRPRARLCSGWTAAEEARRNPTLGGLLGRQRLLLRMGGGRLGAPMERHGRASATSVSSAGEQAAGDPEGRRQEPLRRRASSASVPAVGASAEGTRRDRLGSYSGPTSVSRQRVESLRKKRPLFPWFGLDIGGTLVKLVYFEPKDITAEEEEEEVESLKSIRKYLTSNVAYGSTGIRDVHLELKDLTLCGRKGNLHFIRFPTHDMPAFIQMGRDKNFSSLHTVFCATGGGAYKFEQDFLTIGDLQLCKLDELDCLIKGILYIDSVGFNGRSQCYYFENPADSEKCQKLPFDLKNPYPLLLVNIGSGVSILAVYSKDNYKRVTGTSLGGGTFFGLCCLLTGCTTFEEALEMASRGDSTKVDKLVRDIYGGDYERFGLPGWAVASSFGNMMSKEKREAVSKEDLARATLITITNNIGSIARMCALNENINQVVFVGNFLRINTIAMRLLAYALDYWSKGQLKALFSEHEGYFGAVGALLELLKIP
Chain of UniProt Q9BSD7 (Q9BSD7 whole entry, looked up): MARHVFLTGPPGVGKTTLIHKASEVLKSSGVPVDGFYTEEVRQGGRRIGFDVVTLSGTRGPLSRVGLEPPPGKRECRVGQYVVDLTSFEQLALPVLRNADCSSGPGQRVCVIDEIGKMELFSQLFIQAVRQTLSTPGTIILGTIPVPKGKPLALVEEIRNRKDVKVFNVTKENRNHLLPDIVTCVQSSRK

Target | log2 fold change (lapatinib) | log2 fold change (pictilisib) | log2 fold change (crizotinib) | log2 fold change [1] | log2 fold change (duvelisib) | log2 fold change (gandotinib) | log2 fold change (tozasertib) | log2 fold change (doramapimod) | log2 fold change (bafetinib) | log2 fold change [2]
NUDT4 (UniProt Q9NZJ9) | -0.01 | -0.055 | 0.032 | 0.166 | -0.039 | -0.188 | -0.022 | -0.076 | 0.117 | -0.304 (active)
NONO (UniProt Q15233) | -0.004 | 0.001 | 0.011 | 0.071 | -0.01 | -0.06 | 0.028 | -0.014 | -0.033 | -0.04
NCAPG (UniProt Q9BPX3) | -0.029 | 0 | -0.074 | -0.028 | -0.007 | -0.094 | -0.011 | 0.026 | -0.035 | 0.011
PAN2 isoform 2 (UniProt Q504Q3) | -0.044 | 0.045 | -0.085 | 0.003 | 0.041 | -0.053 | 0.27 (active) | 0.09 | -0.108 | 0.084
NMT1 (UniProt P30419) | 0.02 | 0.005 | -0.006 | 0.016 | -0.023 | -0.021 | 0.012 | -0.015 | 0.09 | -0.034
PAGE4 (UniProt O60829) | -0.012 | -0.05 | -0.028 | 0.344 (active) | 0.091 | -0.102 | -0.023 | 0.11 | -0.004 | -0.134
NCK1 (UniProt P16333) | 0.025 | 0 | -0.024 | 0.065 | 0.014 | -0.051 | 0.005 | 0.03 | -0.033 | -0.024
NUP93 (UniProt Q8N1F7) | -0.011 | -0.029 | -0.03 | -0.027 | -0.03 | -0.158 | 0.015 | 0.022 | -0.054 | 0.07
NARF (UniProt Q9UHQ1) | -0.027 | 0.01 | 0.032 | 0.001 | 0.029 | 0.008 | 0.02 | 0.012 | -0.008 | -0.04
OARD1 (UniProt Q9Y530) | -0.001 | -0.011 | -0.003 | -0.022 | -0.015 | -0.012 | 0.042 | 0.035 | -0.023 | 0.037
NADK2 (UniProt Q4G0N4) | 0.02 | -0.028 | -0.005 | -0.04 | 0.03 | 0.004 | 0.012 | -0.002 | 0.01 | 0.017
NTPCR (UniProt Q9BSD7) | -0.003 | -0.028 | -0.071 | 0.031 | -0.003 | -0.094 | -0.028 | 0.011 | -0.044 | -0.052
PANK2 (UniProt Q9BZ23) | 0.079 | 0.143 | -0.073 | -0.023 | -0.126 | 0.077 | 0.008 | -0.008 | -0.029 | 0.095
NIPBL (UniProt Q6KC79) | -0.03 | -0.081 | -0.034 | 0.039 | 0 | -0.094 | -0.005 | 0.033 | 0.001 | 0.016
MTMR6 (UniProt Q9Y217) | 0.017 | 0.025 | -0.037 | 0.071 | 0.02 | -0.024 | 0.014 | 0.056 | 0.001 | -0.113
NARS2 (UniProt Q96I59) | 0.039 | -0.132 | -0.034 | 0.039 | -0.002 | -0.058 | 0.013 | -0.01 | -0.053 | 0.024
NQO1 (UniProt P15559) | -0.055 | -0.048 | -0.04 | -0.074 | 0.012 | 0.009 | 0.022 | -0.333 (active) | -0.023 | 0.262 (active)
NUP210 (UniProt Q8TEM1) | -0.074 | -0.076 | -0.028 | -0.034 | 0.013 | -0.08 | -0.012 | -0.017 | -0.007 | 0.044
NT5DC2 isoform 2 (UniProt Q9H857) | -0.036 | -0.019 | 0.004 | -0.018 | -0.01 | 0.021 | -0.019 | -0.029 | -0.027 | -0.027
MSH3 (UniProt P20585) | -0.021 | -0.005 | -0.004 | -0.018 | -0.001 | -0.019 | 0.021 | 0.019 | -0.003 | 0.028
NUCB2 (UniProt P80303) | -0.006 | -0.006 | 0.041 | 0.253 (active) | 0.008 | -0.044 | 0.003 | -0.024 | -0.022 | -0.126
NEBL (UniProt O76041) | 0.054 | -0.046 | 0.09 | 0.106 | 0.023 | -0.204 | 0.01 | -0.006 | -0.037 | -0.076
MYO10 (UniProt Q9HD67) |  | 0.076 | -0.042 | 0.696 (active) |  | -0.016 |  | -0.321 | -0.456 | -0.029

— the supplement of paper PMC10849652
